Consider 33 molecules from PubChem BioAssay AID1851 (National Center for Advancing Translational Sciences (NCATS), 2009).

SMILES strings stand for the structures. The campaign covered roughly 16,000 compounds. About 5,700 (36%) were called active. About 24% were inconclusive and are not listed. Calls come from the whole dose curve; as a rule, active = well fitted curve in the direction sought with a large enough effect; inconclusive = small, poorly fitted or top-dose-only effect, or effect the other way; inactive = no such curve, though single readings can be large or run the other way. Some of the results follow.
% is set by controls: 0 for no effect and ±100 for the full control effect.

The target of this assay is Cytochrome P450 1A2 (Homo sapiens) (UniProt P05177). Kind of assay: Cytochrome panel assay with activity outcomes. As to conditions: recombinant CYP, pro-luciferin dealkylation, luminescence, p450-cyp1a2; series mostly up to 57.1 µM.
Chain of Cytochrome P450 1A2 (Homo sapiens) (P05177 whole entry, looked up): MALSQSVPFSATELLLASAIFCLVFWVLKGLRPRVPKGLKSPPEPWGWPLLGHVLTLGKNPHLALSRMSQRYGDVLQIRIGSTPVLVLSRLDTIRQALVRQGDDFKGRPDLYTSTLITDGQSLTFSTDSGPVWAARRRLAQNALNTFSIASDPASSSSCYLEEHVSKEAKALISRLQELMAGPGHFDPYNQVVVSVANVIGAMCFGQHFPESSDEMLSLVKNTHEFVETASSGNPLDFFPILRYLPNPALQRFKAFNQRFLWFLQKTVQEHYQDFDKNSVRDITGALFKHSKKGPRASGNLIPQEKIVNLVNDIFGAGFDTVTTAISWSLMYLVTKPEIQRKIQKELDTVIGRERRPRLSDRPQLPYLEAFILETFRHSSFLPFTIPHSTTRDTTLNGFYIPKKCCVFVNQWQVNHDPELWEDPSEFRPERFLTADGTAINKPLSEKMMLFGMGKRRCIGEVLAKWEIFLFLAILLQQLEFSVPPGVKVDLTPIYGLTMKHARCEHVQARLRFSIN
`CCc1cc[n+](-c2nc3ccccc3nc2C(=C=[N-])C#N)cc1`: the AC50 entry was “inactive”. `O=C(c1cnccn1)N1CCC2(CCN(Cc3nccs3)CC2)CC1`: the AC50 entry was “inactive”. Regarding `CCOC(=O)CCCNC(=O)CCCNC(=O)C(c1ccccc1)c1ccccc1`, the AC50 result was “inactive”. As to `CCCCOC(=S)NC(=O)c1sc2ccccc2c1Cl`, the AC50 is 2 µM (active).

For the molecule `COC(=O)C1(Cc2ccccc2)C2c3cc(C(=O)N4CCCC4)n(Cc4ccc(OC(F)(F)F)cc4)c3CC2CN1C(=O)c1ccccc1` (stereo not drawn), the AC50 result is “inactive”. Take `CCN(CC(=O)Nc1ccc([N+](=O)[O-])cc1OC)c1ccccc1`: the AC50 was 12.6 µM (active). For `O=C(c1cccc(F)c1)N1CCC2(CC1)CN(c1ccncc1)C2`, the AC50 result is “inactive”.

Regarding `Cn1c(CCNC(=O)c2ccccc2Cl)n[nH]c1=S`, the AC50 entry was “inactive”. Take `O=C(CCN1CCOCC1)Nc1ccc(F)cc1F`: the activity, negative = inhibition was -11.8% [at 11.4 µM] (inactive). Regarding `CC(C)[C@H](CO)Nc1nc(Nc2ccc(C(=O)O)c(Cl)c2)c2ncn(C(C)C)c2n1`, the AC50 entry is “inactive”. Consider `O=C(CSc1nc2ccccc2o1)Nc1nc2ccccc2s1`, for which the AC50 was 3.16 µM (active). For `COCC(=O)N1CCC2(CC1)CCN(c1cccc(-c3ccccc3)c1)CC2`, the half-maximal activity concentration (AC50) is 5.01 µM (active). The same measure, in the same setting: as for `Cn1c(CN2CCOCC2)nnc1SCc1ccccc1`, the entry is “inactive”; as for `CN(C)c1ccc(-c2cncnc2Nc2ccccc2)cc1`, 0.398 µM (active). Same read-out and setting: the value for `COC(=O)[C@@]1(Cc2ccc(F)cc2)[C@@H]2C(=CC(=O)[C@H]2CC(=O)C(=O)N(C)C)CN1C(=O)c1ccccc1` was “inactive”; that for `CN(C)c1ncc2nc(-c3ccc(F)cc3)c(=O)n(Cc3cccs3)c2n1` was 1 µM (active); that for `O=C(Nc1ccc2ccccc2c1)[C@H]1C[C@@H]1[C@H](NP(=O)(c1ccccc1)c1ccccc1)c1ccccc1` was 10 µM (active). As to `COc1ccc(NC(=O)N2CCCC3(CCN(C(=O)c4csnn4)CC3)C2)cc1`, the AC50 result is “inactive”. On the same count and under the same terms, the value for `CCOC(=O)c1cc(-c2ccc(Cl)cc2)nc2c1c(C)nn2CCC#N` was 0.891 µM (active). `COc1ccc(O[C@H]2C=C[C@@H](c3ccccc3)O[C@H]2CO/N=C2/c3cc(OC)ccc3O[C@@H](c3cccc(OC)c3)[C@H]2O)cc1`: the activity, negative = inhibition is 1.3% [at 11.4 µM] (inactive).

With `NCCSSCCN`, the AC50 result was “inactive”. With `O=[N+]([O-])c1ccc(N2CCCC2)cc1N1CCCC1`, the concentration at half-maximal activity (AC50) was 0.316 µM (active). Regarding `N[C@H](Cn1ccc(=O)n(Cc2ccccc2C(=O)O)c1=O)C(=O)O`, the AC50 entry is “inactive”. Regarding `O=C(OCC(=O)c1ccc([N+](=O)[O-])cc1)/C(=C\c1ccc(Cl)cc1)NC(=O)c1ccccc1`, the concentration at half-maximal activity (AC50) is 12.6 µM (active). For the molecule `CCCCCCCCN1C(=O)N(C)C(N(O)C(=O)NC)C1(C)C` (stereo not drawn), the AC50 result was “inactive”. Same read-out and setting: the value for `COc1ccc2[nH]c3c(c2c1)CN(C)CC3` was 12.6 µM (active); that for `Clc1ccc(Nc2ncn[nH]2)cc1` was 4.47 µM (active); that for `CCOC(=O)NNC1CC(=O)N(c2ccc(OC)cc2)C1=O` (stereo not drawn) was “inactive”. Same read-out and setting: the value for `CCC(=S)/C=C1\Sc2ccc3ccccc3c2N1CCCS(=O)(=O)O` was “inactive”; that for `CC(C)OC(=O)CSc1nc(-c2ccc(F)cc2)nc2ccc(F)cc12` was 1.12 µM (active). Regarding `Cc1cc2[nH]c(=O)c3ccccc3n2n1`, the concentration at half-maximal activity (AC50) is 1.26 µM (active).

In the case of `CCN=C(N)CSS(=O)(=O)O`, the activity, negative = inhibition was -10.1% [at 11.4 µM] (inactive). For `C[C@H](N)C1CCC(C(=O)Nc2ccncc2)CC1` (stereo partly drawn), the AC50 result is “inactive”.
